A short description of test [1]: CCTE_Shafer_MEA_acute_spike_number: CCTE's Neural Acute Assay for Total Number of Spikes, Shafer Lab (AID 2284008).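 For AC50: curve fitted for decrease in spike count so AC50 reflects inhibitors.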 The method in brief: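 Using an adaptive detector set to 8x rms noise, spikes were counted in 40-min windows before and after compound addition (0.03-40 uM) to rat cortical networks at 37 C; the well-level change from baseline was analysed relative to DMSO.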

Test [2] can be described thus: CCTE_Shafer_MEA_acute_firing_rate_mean: CCTE's Neural Acute Assay for Mean Firing Rate, Shafer Lab (AID 2284009).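 Note: analyzed for loss of signal so actives lower firing rate relative to DMSO.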 The method in brief:
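Spontaneous spiking of primary rat cortical networks, DIV 13/15, 37 C. Compound 0.03-40 uM, n ≥3 wells; 40 min baseline vs 40 min treated. Endpoint fitted in loss-of-signal direction against DMSO.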

Test [3] in a line: CCTE_Harrill_HTTr_Viability_MCF7: CCTE's 6-hour Cell Viability Assessment for the High-Throughput Transcriptomics (HTTr) Platform, in MCF-7 cells cultured in DMEM + 10% fetal bovine serum, Harrill Lab (AID 2284010). In outline:
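PI exclusion, high-content imaging; 8-pt dilution series, 6 h exposure; bidirectional fit vs DMSO (neg. ctrl/baseline); gain of signal = loss of membrane integrity.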

Test [4] is described as follows: CCTE_Harrill_HTTr_Apoptosis_MCF7: CCTE's 6-hour Apoptosis Assessment for the High-Throughput Transcriptomics (HTTr) Platform, in MCF-7 cells cultured in DMEM + 10% fetal bovine serum, Harrill Lab (AID 2284011). The method in brief: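 Apoptosis in MCF-7 cells grown in DMEM with 10% fetal bovine serum was scored after a six hour exposure by high content imaging of caspase-3/7 activation (CellEvent Caspase 3/7 Green), with DMSO serving as negative control and baseline.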

A short description of test [5]: CCTE_Harrill_HTTr_CellCount_MCF7: CCTE's Cell Proliferation Assessment for the High-Throughput Transcriptomics (HTTr) Platform, Harrill Lab (AID 2284012; active = hit-call score of the fitted dose curve at least 0.9, where 1 is the maximum;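 note: count of Hoechst-stained nuclei per well by high-content imaging in MCF-7 cells; cells exposed to compound for six hours; intended direction is loss of nuclei count meaning fewer cells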). The method in brief: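 Readout: Hoechst nuclear count by high-content imaging. MCF-7, 8-point dilution series, 6 h exposure. Bidirectional fit vs DMSO baseline.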
Test [6] can be described thus: CCTE_Shafer_MEA_acute_burst_number: CCTE's Neural Acute Assay for Single-Electrode Bursts, Shafer Lab (AID 2284013). The method in brief: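 Burst totals were derived with adaptive spike detection (8x rms threshold) on filtered signals from rat cortical cultures; change relative to pre-treatment baseline after 40-min compound exposure (0.03-40 uM) was fitted in the negative direction against DMSO.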

The nature of test [7]: CCTE_Shafer_MEA_acute_burst_duration_mean: CCTE's Neural Acute Assay for Mean Burst Duration, Shafer Lab (AID 2284014).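 Note: hits are decreases in mean burst duration relative to DMSO controls.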 The method in brief: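 Acute exposure of mature rat cortical networks (DIV 13 or 15) grown on microelectrode arrays to 0.03-40 uM compound. Mean burst duration compared with the 40-min pre-dose baseline over a 40-min post-dose recording at 37 C.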
Test [8] can be described thus: CCTE_Shafer_MEA_acute_interburst_interval_mean: CCTE's Neural Acute Assay for Mean Interburst Interval, Shafer Lab (AID 2284016).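 Note: percent change of mean interburst interval versus each well's own pre-dose baseline; curves fitted for decrease in interburst interval relative to DMSO.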 The method in brief: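 MEA recording of spontaneous network bursting in primary rat cortical cultures; mean interburst interval was compared before and after a 40-min compound exposure (0.03-40 uM) and expressed as percent change, relative to DMSO.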

The nature of test [9]: CCTE_Shafer_MEA_acute_burst_percentage_mean: CCTE's Neural Acute Assay for Percentage of Spikes in a Burst, Shafer Lab (AID 2284017).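 For AC50: curve fitted for loss of signal so potency reflects decreased burst percentage.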 In outline: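 Compounds were tested at 0.03-40 uM on primary rat cortical neuron networks grown over microelectrodes, with at least three wells per compound. Spontaneous firing was recorded for 40 min before and 40 min after dosing, and the change in burst percentage was computed per well.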

The nature of test [10]: CCTE_Shafer_MEA_acute_burst_percentage_std: CCTE's Neural Acute Assay for Standard Deviation of Burst Percentage, Shafer Lab (AID 2284018).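 Note: fitted in the negative direction so actives lower burst percentage SD.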 In outline: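 Primary rat cortical neurons on 16-electrode MEA wells were recorded 40 min at baseline (DIV 13 or 15), then 40 min after compound (0.03-40 uM), at 37 C. Well value is SD across electrodes of spikes-in-bursts/total spikes; endpoint is percent change, DMSO-referenced.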

The nature of test [11]: CCTE_Shafer_MEA_acute_per_network_burst_spike_number_mean: CCTE's Neural Acute Assay for Average Number of Spikes in a Network Burst, Shafer Lab (AID 2284019).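 For AC50: curve fitted for loss of signal so actives reduce spikes per network burst.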 The method in brief: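 Acute exposure of rat primary cortical networks (DIV 13/15) on MEAs; adaptive spike detection at 8x rms noise, 37 C. Percent change in spikes per network burst after 40 min with compound (0.03-40 uM), negative direction vs DMSO.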

Test [12] concerns the target Nucleoli Translocation, AR (gene 367) (UniProt P10275). Briefly: UPITT_HCI_U2OS_AR_TIF2_Nucleoli_Antagonist: University of Pittsburgh U2OS Androgen Receptor-Transcriptional Intermediary Factor 2 (AR-TIF2) Antagonism High Content Imaging Assay for Nucleoli Translocation (AID 2283997; active = hit-call score of the fitted dose curve at least 0.9, where 1 is the maximum). In outline: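 An antagonist-mode imaging screen: engineered U2OS (AR-RFP, TIF2-GFP) exposed to 20 uM compound, 0.2% DMSO. Activity reflects nucleolar red fluorescence change relative to DHT baseline.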

The target in test [13] is Ratio of Nucleoli Translocation and Cytoplasm, AR (gene 367) (UniProt P10275). Briefly: UPITT_HCI_U2OS_AR_TIF2_Nucleoli_Cytoplasm_Ratio_Agonist: University of Pittsburgh U2OS Androgen Receptor-Transcriptional Intermediary Factor 2 (AR-TIF2) Agonism High Content Imaging Assay for Ratio of Nucleoli Translocation and Cytoplasm (AID 2284000; active = hit-call score of the fitted dose curve at least 0.9, where 1 is the maximum;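 note: hits raise the red nucleolar to cytoplasm ratio above vehicle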). The method in brief: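 Primary screen at 20 uM final (0.2% DMSO), then triplicate confirmation and dose-response from 0.195 to 50 uM final (0.5% DMSO). Cells: U2OS with AR-RFP and TIF2-GFP. Endpoint is the nucleoli/cytoplasm red-fluorescence ratio, gain-of-signal vs DMSO.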
Chain of Ratio of Nucleoli Translocation and Cytoplasm, AR (gene 367) (P10275 whole entry, looked up): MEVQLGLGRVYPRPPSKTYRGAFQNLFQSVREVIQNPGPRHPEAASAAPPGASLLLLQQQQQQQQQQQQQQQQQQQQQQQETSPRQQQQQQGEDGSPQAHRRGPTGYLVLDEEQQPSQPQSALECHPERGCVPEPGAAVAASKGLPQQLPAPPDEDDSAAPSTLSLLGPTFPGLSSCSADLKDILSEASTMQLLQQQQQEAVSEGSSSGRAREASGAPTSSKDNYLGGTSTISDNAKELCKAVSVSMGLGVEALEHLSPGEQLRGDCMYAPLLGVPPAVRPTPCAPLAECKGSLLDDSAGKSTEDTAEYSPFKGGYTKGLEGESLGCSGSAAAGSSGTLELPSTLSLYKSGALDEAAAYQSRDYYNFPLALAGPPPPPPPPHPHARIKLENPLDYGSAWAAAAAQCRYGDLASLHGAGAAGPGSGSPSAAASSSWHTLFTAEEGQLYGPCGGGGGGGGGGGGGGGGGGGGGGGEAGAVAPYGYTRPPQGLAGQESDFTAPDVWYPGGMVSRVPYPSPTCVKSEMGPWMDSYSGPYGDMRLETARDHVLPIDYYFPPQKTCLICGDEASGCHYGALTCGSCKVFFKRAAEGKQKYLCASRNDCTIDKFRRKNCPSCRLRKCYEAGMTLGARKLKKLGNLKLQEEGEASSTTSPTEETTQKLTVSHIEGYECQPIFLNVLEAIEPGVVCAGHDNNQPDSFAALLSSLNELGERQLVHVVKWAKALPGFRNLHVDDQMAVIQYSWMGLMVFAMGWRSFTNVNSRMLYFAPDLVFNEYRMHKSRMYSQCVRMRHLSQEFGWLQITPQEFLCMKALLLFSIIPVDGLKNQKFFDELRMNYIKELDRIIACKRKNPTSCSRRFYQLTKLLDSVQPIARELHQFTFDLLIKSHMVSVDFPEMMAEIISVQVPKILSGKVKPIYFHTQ

For test [14], the target named is Nucleoli Translocation, AR (gene 367) (UniProt P10275). The experiment in a line: UPITT_HCI_U2OS_AR_TIF2_Nucleoli_Agonist: University of Pittsburgh U2OS Androgen Receptor-Transcriptional Intermediary Factor 2 (AR-TIF2) Agonism High Content Imaging Assay for Nucleoli Translocation (AID 2283998; active = hit-call score of the fitted dose curve at least 0.9, where 1 is the maximum). In outline:
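High-content images quantify nucleolar accumulation of RFP-fused AR in cells also expressing GFP-TIF2; the endpoint is fitted as signal gain versus DMSO controls across final concentrations of 0.195 to 50 uM.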

In test [15] the target is Ratio of Nucleoli Translocation and Cytoplasm, AR (gene 367) (UniProt P10275). The experiment in a line: UPITT_HCI_U2OS_AR_TIF2_Nucleoli_Cytoplasm_Ratio_Antagonist: University of Pittsburgh U2OS Androgen Receptor-Transcriptional Intermediary Factor 2 (AR-TIF2) Antagonism High Content Imaging Assay for Ratio of Nucleoli Translocation and Cytoplasm (AID 2283999; active = hit-call score of the fitted dose curve at least 0.9, where 1 is the maximum;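 note: antagonists lower the DHT-driven ratio of nucleolar to cytoplasmic red signal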). The method in brief:
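Read-out is the ratio of nucleolar to cytoplasmic AR-RFP fluorescence, imaged by high-content microscopy in U2OS cells coexpressing TIF2-GFP. Single-point 20 uM screen, triplicate confirmation, then 0.195–50 uM dose response; activity referenced to DHT baseline.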

Test [16] relates to DIO1 (gene 1733). Briefly: CCTE_GLTED_hDIO1: CCTE's human Deiodinase 1 (DIO1) Inhibition Assay, Great Lakes Toxicology and Ecology Division (GLTED) Lab (AID 2283987; active = hit-call score of the fitted dose curve at least 0.9, where 1 is the maximum;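 note: isolated human DIO1 enzyme in a cell-free setup rather than cells; enzyme activity read as free iodide liberated from substrate via Sandell-Kolthoff colorimetry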). In outline: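 Chemicals are tested on human DIO1 without cells for 3 h. Uninhibited enzyme frees iodide, which speeds cerium(IV) reduction by arsenic and is read by spectrophotometry.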
The nature of test [17]: CCTE_Simmons_MITO_inhib_resp_rate: CCTE's HepG2 Seahorse XF Respirometric Screening Assay at Inhibited Respiratory State [full ETC block], Simmons Lab (AID 2284006). The note with it: actives raise or lower the signal. The method in brief:
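OCR read-out in the inhibited phase following rotenone/antimycin A, after compound and FCCP injections, in HepG2 cells. Seven concentrations (125 nM to 100 uM final), three biological replicates, 6-min cycles over 72 min; DMSO baseline.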

Test [18] is described as follows: CCTE_Simmons_MITO_viability: CellTiter-Glo Viability Assessment for CCTE's HepG2 Seahorse XF Respirometric Screening Assay [post-hoc], Simmons Lab (AID 2284007; active = hit-call score of the fitted dose curve at least 0.9, where 1 is the maximum;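 note: cells exposed to chemical for 90 min before the ATP read; actives lower ATP signal relative to DMSO baseline meaning reduced viability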). In outline: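 Luciferase-coupled ATP luminescence, single endpoint. HepG2, post-respirometry. Compound 125 nM–100 uM final, 7 conc., 90 min. n=3 biological, technical singles. DMSO vehicle/baseline; dichlone 10 nM–100 uM, 8 conc., as positive control.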
For orientation: In ATP-based viability assays light output follows the ATP content of the culture.

Records with an inconclusive call do not appear. Activity calls are given as the source filed them. Rule for the calls, unless noted: active = hit-call score of the fitted dose curve at least 0.9, where 1 is the maximum; inactive = score below 0.9.

For orientation: AC50 means the concentration at which the activity in the assay is half-maximal.

Chain of Nucleoli Translocation, AR (gene 367) (P10275 whole entry, looked up, the tested form may be a part): as the sequence (P10275 whole entry, looked up) above

In the case of `CCN(CC)N=O`, the outcome in [1], in test [2], in [3], in [4], in test [5] and in test [6] was inactive. Besides, the outcome in [7], in test [8], in [9], in test [10] and in test [11] was inactive.
For `Nc1ccc([N+](=O)[O-])cc1`, the call in test [12], in test [13], in [3], in [4] and in [5] was inactive.
On to `O=[N+]([O-])C(Br)(CO)CO`, for which the AC50 is 31.8 µM (active) in test [12]; 33.6 µM (active) in test [1]; 33.9 µM (active) in test [2]; 30.4 µM (active) in test [7]; 30.2 µM (active) in test [9]. Also, the call in test [14], in [15], in test [13], in test [3], in test [4] and in test [5] was inactive. Further, the compound was classed as inactive in test [6], in test [8], in test [10] and in [11].
As to `ClC1=C(Cl)C2(Cl)C3C(Cl)C=CC3C1(Cl)C2(Cl)Cl` (configuration not stated), the AC50 in test [1] was 7.52 µM (active); in test [2] it was 7.53 µM (active); in test [6], 20 µM (active); in test [9] it was 0.72 µM (active); in [10] it was 20 µM (active); in [11], 4.22 µM (active). The result in [3], in [4], in test [5], in test [7] and in test [8] was inactive.
With `CCCCCOC(=O)c1ccccc1C(=O)OCCCCC`, the AC50 in [1] was 2.58 µM (active); in test [2], 2.58 µM (active); in test [6] it was 5.2 µM (active); in test [8], 1.49 µM (active); in test [9], 9.17 µM (active). Besides, the outcome in test [3], in [4], in test [5], in test [7], in test [10] and in test [11] was inactive.
For the compound `CCCCOC(=O)c1ccccc1C(=O)OCc1ccccc1`, the AC50 in test [1] is 3.11 µM (active); in test [2] it was 3.11 µM (active); in [6] it was 2.71 µM (active); in test [8], 3.83 µM (active); in test [9], 6.09 µM (active); in [10], 5 µM (active). In test [11], the AC50 was 2.58 µM (active). In addition, the outcome in test [3], in test [4], in test [5] and in [7] was inactive.
Turning to `O=C1CCCO1`, the compound was called inactive in [12], in test [3], in test [4] and in test [5].
Regarding `Clc1ccc(C(c2ccc(Cl)cc2)C(Cl)(Cl)Cl)cc1`, the compound was classed as inactive in test [1], in test [2], in test [3], in [4], in test [5] and in test [6]. For the same compound, the compound was called inactive in test [7], in test [8] and in [11]. In addition, the figures for the AC50 in test [9] and in [10] were 11.4 µM (active) and 5.34 µM (active), respectively.
Consider `CO[C@@H]1[C@H](OC(=O)NC(=O)CCl)CC[C@]2(CO2)[C@H]1[C@@]1(C)O[C@@H]1CC=C(C)C`, for which, in test [16], the half-maximal activity concentration (AC50) was 17.8 µM (active). The compound was called inactive in test [12], in [14], in [15], in test [13], in test [3] and in test [4].
Turning to `CCCCCCCCn1sccc1=O`, the AC50 in [16] was 54 µM (active); in [18], 74.4 µM (active); in test [4], 45.9 µM (active); in test [5], 50 µM (active); in test [7], 6.78 µM (active); in test [9], 8.26 µM (active). Further, the AC50 in test [11] was 3.28 µM (active). For the same compound, the call in test [17], in test [1], in test [2], in test [3], in test [6] and in [8] was inactive. Also, the compound was called inactive in test [10].
As for `CCN(CC)CCO`, the outcome in [1], in test [2], in test [3], in test [4], in [5] and in test [6] was inactive. The compound was classed as inactive in test [7], in test [8], in test [9], in test [10] and in test [11].
In the case of `COC(=O)c1ccccc1N`, the outcome in [3], in test [4] and in test [5] was inactive.
On to `O=C(Oc1ccc(Br)cc1)N1CCN2CCC1CC2`, for which the compound was classed as inactive in test [1], in test [2], in test [3], in test [4], in [6] and in test [7]. In addition, the call in test [8], in [9] and in test [10] was inactive. Also, the AC50 in test [11] is 20 µM (active).
As for `Clc1ccc(Cl)c(Cl)c1`, the result in test [3] and in [4] was inactive.
As for `CN(C)c1ccc(C(=O)c2ccc(N(C)C)cc2)cc1`, the result in test [3], in test [4] and in [5] was inactive.
As to `O=C(O)C1C2CCC(O2)C1C(=O)O` (configuration not stated), the outcome in test [3], in test [4] and in test [5] was inactive.

The values above are taken from PubChem BioAssay (EPA / NIEHS).
